Reference: PubChem BioAssay (NCI)
Compounds without any hit were thinned out: in the full panel of roughly 83,000, 20% have a hit.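 Activity criterion: percent growth below 10, measured after cells in 96-well plates were exposed to a single compound concentration for 48 hours.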

Tests used:
Experiment in all cases: NCI-60 one-dose screen, 48 h (100 = growth as untreated, 0 = no growth, -100 = all killed)
Details in all cases: 10 µM unless noted
NCI-H23 lung = test system: NCI-H23 lung
NCI-H226 lung = test system: NCI-H226 lung
NCI-H322M lung = test system: NCI-H322M lung
HOP-62 NSCLC = test system: HOP-62 NSCLC
NCI-H460 lung = test system: NCI-H460 lung
HOP-92 NSCLC = test system: HOP-92 NSCLC
NCI-H522 lung = test system: NCI-H522 lung
A549/ATCC NSCLC = test system: A549/ATCC NSCLC
786-0 renal = test system: 786-0 renal
COLO 205 colon = test system: COLO 205 colon
DU-145 prostate = test system: DU-145 prostate
K-562 leukemia = test system: K-562 leukemia
MALME-3M melanoma = test system: MALME-3M melanoma
MDA-MB-231 breast = test system: MDA-MB-231 breast
RXF 393 renal = test system: RXF 393 renal
SF-268 CNS = test system: SF-268 CNS
SF-295 CNS = test system: SF-295 CNS
SF-539 CNS = test system: SF-539 CNS
UACC-257 melanoma = test system: UACC-257 melanoma
M14 melanoma = test system: M14 melanoma

Measured: growth

Cc1ccc(C2CCCCC2)cc1Br
inactive: NCI-H23 lung 105% | NCI-H226 lung 97.7% | NCI-H322M lung 99.2% | HOP-62 NSCLC 91.3% | NCI-H460 lung 108% | HOP-92 NSCLC 95% | NCI-H522 lung 91.3% | A549/ATCC NSCLC 89.4% | 786-0 renal 96.4% | COLO 205 colon 101% | DU-145 prostate 105% | K-562 leukemia 100% | MALME-3M melanoma 100% | MDA-MB-231 breast 97.4% | RXF 393 renal 105% | SF-268 CNS 99.5% | SF-295 CNS 95.5% | SF-539 CNS 101% | UACC-257 melanoma 88.8% | M14 melanoma 98.6%

CSCCC(NC(=O)C(Cl)Cl)C(=O)O (configuration not stated)
inactive: NCI-H23 lung 99% | NCI-H226 lung 88.5% | NCI-H322M lung 99.6% | HOP-62 NSCLC 77.9% | NCI-H460 lung 114% | HOP-92 NSCLC 85.2% | NCI-H522 lung 86.8% | A549/ATCC NSCLC 80.5% | 786-0 renal 101% | COLO 205 colon 99.7% | DU-145 prostate 108% | K-562 leukemia 97.8% | MALME-3M melanoma 114% | MDA-MB-231 breast 99.3% | RXF 393 renal 97.1% | SF-268 CNS 99.1% | SF-295 CNS 98.1% | SF-539 CNS 96.1% | M14 melanoma 93.8%

CSc1nsc(N)n1
inactive: NCI-H23 lung 97.9% | NCI-H226 lung 103% | NCI-H322M lung 87.9% | HOP-62 NSCLC 90% | NCI-H460 lung 97.3% | HOP-92 NSCLC 95.6% | NCI-H522 lung 90.3% | A549/ATCC NSCLC 92% | 786-0 renal 106% | COLO 205 colon 99.4% | DU-145 prostate 115% | K-562 leukemia 113% | MALME-3M melanoma 93.5% | MDA-MB-231 breast 95.9% | RXF 393 renal 108% | SF-268 CNS 104% | SF-295 CNS 101% | UACC-257 melanoma 99.9% | M14 melanoma 97.6%

OCC(O)COc1ccc(Cl)cc1Cl (configuration not stated)
inactive: NCI-H23 lung 105% | NCI-H226 lung 106% | NCI-H322M lung 95.1% | HOP-62 NSCLC 88.4% | NCI-H460 lung 111% | HOP-92 NSCLC 130% | NCI-H522 lung 79.5% | A549/ATCC NSCLC 72.6% | 786-0 renal 93.4% | COLO 205 colon 94% | DU-145 prostate 110% | K-562 leukemia 88.6% | MALME-3M melanoma 94.8% | MDA-MB-231 breast 97.8% | RXF 393 renal 115% | SF-268 CNS 105% | SF-295 CNS 97.5% | UACC-257 melanoma 79.6% | M14 melanoma 95.9%

O=C(O)C1CSC(c2ccccc2)N1 (configuration not stated)
inactive: NCI-H23 lung 95% | NCI-H226 lung 97% | NCI-H322M lung 98.8% | HOP-62 NSCLC 89.5% | NCI-H460 lung 98.5% | HOP-92 NSCLC 111% | NCI-H522 lung 79.4% | A549/ATCC NSCLC 100% | 786-0 renal 112% | COLO 205 colon 84.6% | DU-145 prostate 105% | K-562 leukemia 128% | MALME-3M melanoma 98.8% | MDA-MB-231 breast 80.9% | RXF 393 renal 106% | SF-268 CNS 102% | SF-295 CNS 99.8% | UACC-257 melanoma 106% | M14 melanoma 95.6%

c1ccc(-c2ccc3ccccc3c2)cc1
inactive: NCI-H23 lung 100% | NCI-H226 lung 80.4% | NCI-H322M lung 85% | HOP-62 NSCLC 85.3% | NCI-H460 lung 102% | HOP-92 NSCLC 77% | NCI-H522 lung 57.1% | A549/ATCC NSCLC 84.2% | 786-0 renal 112% | COLO 205 colon 96.3% | DU-145 prostate 106% | K-562 leukemia 111% | MALME-3M melanoma 84.1% | MDA-MB-231 breast 91% | RXF 393 renal 103% | SF-268 CNS 89.9% | SF-295 CNS 102% | UACC-257 melanoma 94.7% | M14 melanoma 103%

CN1CCCN(C(c2ccccc2)c2ccc(Cl)cc2)CC1 (configuration not stated)
inactive: NCI-H23 lung 91.4% | NCI-H226 lung 93.9% | NCI-H322M lung 100% | HOP-62 NSCLC 94.2% | NCI-H460 lung 93% | HOP-92 NSCLC 60.4% | NCI-H522 lung 103% | A549/ATCC NSCLC 107% | 786-0 renal 73.3% | COLO 205 colon 103% | DU-145 prostate 107% | K-562 leukemia 90% | MALME-3M melanoma 98.8% | MDA-MB-231 breast 95.8% | RXF 393 renal 86.8% | SF-268 CNS 82.3% | SF-295 CNS 92.2% | SF-539 CNS 96.9% | M14 melanoma 91.1%

CCCCN(C=S)CCCC
inactive: NCI-H23 lung 103% | NCI-H226 lung 87.4% | NCI-H322M lung 105% | HOP-62 NSCLC 81.3% | NCI-H460 lung 101% | HOP-92 NSCLC 93.8% | NCI-H522 lung 91.6% | A549/ATCC NSCLC 86.4% | 786-0 renal 101% | COLO 205 colon 99.1% | DU-145 prostate 112% | K-562 leukemia 113% | MALME-3M melanoma 101% | MDA-MB-231 breast 104% | RXF 393 renal 101% | SF-268 CNS 105% | SF-295 CNS 99.1% | UACC-257 melanoma 99.6% | M14 melanoma 94.8%

CC(CO)(CO)C(=O)O
inactive: NCI-H23 lung 110% | NCI-H226 lung 96.8% | NCI-H322M lung 99.3% | HOP-62 NSCLC 95.7% | NCI-H460 lung 105% | HOP-92 NSCLC 86.3% | NCI-H522 lung 101% | A549/ATCC NSCLC 102% | 786-0 renal 105% | COLO 205 colon 109% | DU-145 prostate 105% | K-562 leukemia 101% | MALME-3M melanoma 90.4% | MDA-MB-231 breast 108% | RXF 393 renal 99.5% | SF-268 CNS 104% | SF-539 CNS 97.9% | UACC-257 melanoma 98.4% | M14 melanoma 103%
